Reference: PubChem BioAssay (NCATS)
Inconclusive results are not listed. A call without a number means that no potency is given here. Activity calls are given as the source filed them. Unless noted, calls come from the whole dose curve; as a rule, active = well fitted curve in the direction sought with a large enough effect; inconclusive = small, poorly fitted or top-dose-only effect, or another doubt; inactive = no such curve, though single readings can be large; an effect the other way counts as inactive or inconclusive.

Columns and labels:
[1] = Counterscreen for APE1 Inhibitors: Fluorescent Dye Displacement Validation Assay (AID 1707)
Summary of the method: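 Reaction mixture of 250 nM Thiazole Orange and 50 nM double-stranded abasic-site DNA was dispensed, compounds were pin-transferred, and fluorescence was read at endpoint (480 nm ex, 540 nm em). Reduced fluorescence indicated dye displacement by DNA binding.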

[2] = molecular target: Endonuclease 4 (Escherichia coli (strain K12)) (UniProt P0A6C1); test: Counterscreen for APE1 Inhibitors: qHTS Validation Assay for Inhibitors of Endonuclease IV (AID 1708)
Summary of the method: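 Incision of a double-stranded 50 nM TAMRA/BHQ-2 abasic substrate was followed kinetically (525/598 nm, reads every 60 s) after 15 min enzyme–compound preincubation with 2 nM EndoIV in pH 7.5 Tris buffer with MgCl2, DTT and Tween-20; concentration-response format.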

[3] = qHTS for differential inhibitors of proliferation of Plasmodium falciparum line 7G8 (AID 1815);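 note: potency is the fitted concentration of half-maximal effect; parasite growth measured after three days of incubation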
[4] = qHTS for differential inhibitors of proliferation of Plasmodium falciparum line 3D7 (AID 1876); note: potency is the fitted concentration of half-maximal effect
[5] = qHTS for differential inhibitors of proliferation of Plasmodium falciparum line D10 (AID 1877);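 note: potency is the fitted concentration of half-maximal effect; parasites grown with compound for 72 h before DNA staining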
[6] = qHTS for differential inhibitors of proliferation of Plasmodium falciparum line Dd2 (AID 1882); conditions: Potency: Plasmodium falciparum Dd2 proliferation inhibition; note: potency is the fitted concentration of half-maximal effect; nearly all actives have a fitted effect of over 65% in size
Summary of the method: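 SYBR Green DNA fluorescence (ex 485, em 535 nm) after overnight lysis quantifies parasite growth; compound exposure lasted 72 h at 37 C on infected red cells at 2.5% hematocrit, 0.3% parasitemia (final). Artemisinin 0.29 uM and vehicle wells define normalization.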

[7] = qHTS for differential inhibitors of proliferation of Plasmodium falciparum line HB3 (AID 1886); conditions: Potency: Plasmodium falciparum HB3 proliferation inhibition;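 note: potency is the fitted concentration of half-maximal effect; parasites grown with compound for 72 h before SYBR Green readout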
[8] = molecular target: Ferritin light chain (Equus caballus) (UniProt P02791); test: qHTS Validation Assay for Identification of Novel General Anesthetics (AID 2323); note: series mostly up to about 77 µM
Summary of the method: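 Competitive displacement of the profluorescent anesthetic 1-AMA (50% saturated, PBS) from 10 uM apoferritin, 10 min, room temperature. Activity is normalized 380/535 nm fluorescence; concentration-response fitted with a four-parameter Hill equation.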

[9] = molecular target: ATP-dependent DNA helicase Q1 (Homo sapiens) (UniProt P46063); test: qHTS Validation Assay for Inhibitors of RecQ-Like Dna Helicase 1 (RECQ1) (AID 2353)
Summary of the method: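 RECQ1T1 50 nM; forked duplex (20 bp + 30-nt ss tails) 200 nM, ATP 2 mM final; pH 8.0, 2 mM MgCl2, 2.5 ug/ml poly(dI-dC); 15 min compound preincubation; discontinuous kinetic read over 2 h at RT.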

[10] = High Content Imaging Cell-Based qHTS for Inhibitors of the mTORC1 Signaling Pathway in MEF Cells (AID 2667);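 note: Tsc2-/- p53-/- MEFs stably re-expressing wild-type Tsc2 exposed 24 h; series mostly up to about 38 µM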
Summary of the method: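 Tsc2-/-, p53-/- MEFs stably re-expressing WT Tsc2, grown in DMEM + 10% FBS, were treated with compounds for 24 hrs at 37 degree Celsius, fixed, and stained with Alexa-488 phospho-rpS6 Ser235/236 antibody plus Hoechst; results given as % positive cells.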

[11] = Validation screen for small molecules that induce DNA re-replication in MCF 10A normal breast cells (AID 463097); note: nearly all actives have a fitted effect of over 60% in size
Summary of the method: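 Read-out is Hoechst total nuclear intensity by fluorescence scanning imager, flagging increased high-DNA-content nuclei. Compounds were incubated with MCF 10A cells for 48 hr (37 C, 5% CO2) before 40 min staining.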

[12] = molecular target: Ubiquitin carboxyl-terminal hydrolase 2 (Homo sapiens) (UniProt O75604); test: qHTS Validation Assay for Inhibitors of Ubiquitin-specific Protease USP2a Using CHOP2 as the Reporter (AID 463106)
Summary of the method: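 Readout was coupled fluorescence (Ex 485/Em 531 nm), read 60 min after adding 25 nM final Ub-CHOP2 and 25 nM reporter substrate. Beforehand, 10 nM final USP2 core had 30 min at RT with compound in pH 8.0 buffer. Curves were fitted after normalization to NEM and flagged for artifacts using time-zero reads.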

[13] = molecular target: Tumor susceptibility gene 101 protein (Homo sapiens) (UniProt Q99816); test: qHTS Validation Assay for Iinhibitors of HIV-1 Budding by Blocking the Interaction of PTAP/TSG101 (AID 485342; calls by dose curve)
Summary of the method: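 Fluorescence polarization of 50 nM FITC-PTAP peptide bound to 10 uM Tsg101 binding domain was read after 20 min room-temperature incubation with compounds, in 10 mM HEPES pH 7.5, 0.15 M NaCl, 0.01% Tween 20.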

[14] = molecular target: Beta-2 adrenergic receptor (Homo sapiens) (UniProt P07550); test: qHTS validation assay of beta-arrestin-biased ligands of beta2-adrenergic receptor (AID 485366)
Summary of the method: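 qHTS, Tango cells, 1500 cells/well, DMEM + 1% FBS. Cpd 18 hr at 37 degrees C. Luciferin/ATP/CoA detection mix, 15 min RT, luminescence read. %Activity from corrected signal; CRC fit, curve class.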

[15] = Quantitative high throughput screen for delayed death inhibitors of the malarial parasite plastid, 96 hour incubation (AID 488745); note: potency is the fitted concentration of half-maximal effect; nearly all actives have a fitted effect of over 70% in size
Summary of the method: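 Decreased firefly luciferase luminescence indicates inhibited growth of reporter-integrated P. falciparum after two generations (96 h, 37 C, 5% CO2). Infected erythrocytes at 0.1% parasitemia, 2% hematocrit, in Albumax-supplemented RPMI 1640.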

[16] = molecular target: Thioredoxin reductase 1, cytoplasmic (Rattus norvegicus) (UniProt O89049); test: qHTS Assay for Substrates of Mammalian Selenoprotein Thioredoxin Reductase 1 (TrxR1) (AID 488772);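 note: series mostly up to about 57 µM; a drop in NADPH fluorescence below the no-compound background marks a TrxR1 substrate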
Summary of the method: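 In this dual-purpose format, potential substrates are identified from the first fluorescence read after selenite addition, not from the 8-minute delta. Rat enzyme is preincubated with NADPH and then with compound at ~22 deg C.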

[17] = molecular target: Thioredoxin reductase 1, cytoplasmic (Rattus norvegicus) (UniProt O89049); test: qHTS Assay for Inhibitors of Mammalian Selenoprotein Thioredoxin Reductase 1 (TrxR1) (AID 488773); conditions: Potency: inhibition; note: potency is the fitted concentration of half-maximal effect; nearly all actives have a fitted effect of over 40% in size
Summary of the method: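 Inhibition is scored from the loss of NADPH fluorescence between first and last reads of an 8-min kinetic run. Selenite (400 uM) was the substrate, added after 15 min compound preincubation at room temperature.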

[18] = molecular target: M-phase phosphoprotein 8 (Homo sapiens) (UniProt Q99549); test: qHTS Validation Assay for Inhibitors for MPP8 Chromodomain Interactions with Methylated Histone Tails (AID 488949);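 note: AlphaScreen signal from MPP8 chromodomain bound to biotinylated H3K9me3 peptide; top concentration of the series differs between compounds; nearly all actives have a fitted effect of over 55% in size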
Summary of the method: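 AlphaScreen proximity signal from streptavidin donor and Ni-chelate acceptor beads (10 ug/mL each) reported binding of MPP8 to trimethyl-K9 H3(1-18) peptide, both at 50 nM. The complex formed 30 min before a 30 min compound exposure at room temperature, in PBS pH 7.4.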

[19] = molecular target: Methanococcus maripaludis chaperonin (MmCpn) (UniProt Q6LX38); test: High-Throughput Screening for Modulators of Cytosolic Chaperonin Activity: MmCpn Primary Screen (AID 488978);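 note: 50 nM MmCpn enzyme hydrolysing 30 µM ATP at 37 °C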
Summary of the method: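 ATPase activity of 50 nM MmCpn was assayed with 30 uM ATP, 10 minutes at 37C, after a 5 min compound preincubation at room temperature. ADP production was read as HTRF emission at 590 and 665 nm.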

[20] = molecular target: Transient receptor potential cation channel subfamily V member 1 (Homo sapiens) (UniProt Q8NER1); test: HTS Assay for Compounds that Act as Enhancers of the Vanilloid Receptor 1 (AID 488979)
Summary of the method: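 Calcium influx kinetics via Fluo-8 (480/520 nm) in TRPV1-expressing cells, 2000/well cultured overnight at 35.5C. Compound-alone read 3 min (agonist phase), followed by EC20 capsaicin challenge for 2 min (enhancer phase).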

Sequence of Thioredoxin reductase 1, cytoplasmic (Rattus norvegicus) (O89049 whole entry, looked up): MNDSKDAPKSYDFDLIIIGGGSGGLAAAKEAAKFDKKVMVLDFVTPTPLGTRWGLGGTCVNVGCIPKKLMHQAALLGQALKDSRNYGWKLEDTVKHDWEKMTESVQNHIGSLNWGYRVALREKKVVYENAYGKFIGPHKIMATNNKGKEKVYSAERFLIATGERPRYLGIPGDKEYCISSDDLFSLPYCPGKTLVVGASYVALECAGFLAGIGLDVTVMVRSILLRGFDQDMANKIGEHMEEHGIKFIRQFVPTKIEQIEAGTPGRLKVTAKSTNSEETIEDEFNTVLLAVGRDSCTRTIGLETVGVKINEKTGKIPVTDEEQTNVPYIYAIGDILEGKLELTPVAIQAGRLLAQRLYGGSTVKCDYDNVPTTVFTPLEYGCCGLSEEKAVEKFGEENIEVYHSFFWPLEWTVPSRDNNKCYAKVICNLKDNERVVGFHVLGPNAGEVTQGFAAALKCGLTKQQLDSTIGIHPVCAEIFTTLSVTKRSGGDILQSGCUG
Sequence of Methanococcus maripaludis chaperonin (MmCpn) (Q6LX38 1-543): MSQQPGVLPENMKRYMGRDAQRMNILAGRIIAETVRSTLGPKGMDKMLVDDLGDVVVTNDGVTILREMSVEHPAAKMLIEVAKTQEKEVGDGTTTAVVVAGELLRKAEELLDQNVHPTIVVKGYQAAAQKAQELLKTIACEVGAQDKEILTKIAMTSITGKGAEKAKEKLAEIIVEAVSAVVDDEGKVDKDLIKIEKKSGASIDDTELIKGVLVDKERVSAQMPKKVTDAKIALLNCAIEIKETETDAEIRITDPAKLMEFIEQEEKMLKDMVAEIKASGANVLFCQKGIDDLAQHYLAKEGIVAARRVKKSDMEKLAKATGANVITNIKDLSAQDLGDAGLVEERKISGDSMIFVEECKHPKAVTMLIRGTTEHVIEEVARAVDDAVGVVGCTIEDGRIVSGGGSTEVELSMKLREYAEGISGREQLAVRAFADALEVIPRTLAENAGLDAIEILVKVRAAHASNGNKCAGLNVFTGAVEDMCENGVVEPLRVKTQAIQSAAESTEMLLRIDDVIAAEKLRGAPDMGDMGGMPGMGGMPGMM
Sequence of Beta-2 adrenergic receptor (Homo sapiens) (P07550 whole entry, looked up): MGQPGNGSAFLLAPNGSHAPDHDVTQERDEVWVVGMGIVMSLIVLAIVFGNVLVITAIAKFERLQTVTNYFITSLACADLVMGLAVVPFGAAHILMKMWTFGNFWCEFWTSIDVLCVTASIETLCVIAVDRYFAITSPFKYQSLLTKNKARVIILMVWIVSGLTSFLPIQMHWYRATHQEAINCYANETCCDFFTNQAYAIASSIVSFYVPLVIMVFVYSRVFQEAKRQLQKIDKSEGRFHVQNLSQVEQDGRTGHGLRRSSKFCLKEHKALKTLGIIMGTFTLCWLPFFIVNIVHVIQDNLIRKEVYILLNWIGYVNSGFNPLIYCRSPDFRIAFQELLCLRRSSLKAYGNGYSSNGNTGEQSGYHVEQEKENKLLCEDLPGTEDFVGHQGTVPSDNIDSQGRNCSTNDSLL
Sequence of ATP-dependent DNA helicase Q1 (Homo sapiens) (P46063 whole entry, looked up): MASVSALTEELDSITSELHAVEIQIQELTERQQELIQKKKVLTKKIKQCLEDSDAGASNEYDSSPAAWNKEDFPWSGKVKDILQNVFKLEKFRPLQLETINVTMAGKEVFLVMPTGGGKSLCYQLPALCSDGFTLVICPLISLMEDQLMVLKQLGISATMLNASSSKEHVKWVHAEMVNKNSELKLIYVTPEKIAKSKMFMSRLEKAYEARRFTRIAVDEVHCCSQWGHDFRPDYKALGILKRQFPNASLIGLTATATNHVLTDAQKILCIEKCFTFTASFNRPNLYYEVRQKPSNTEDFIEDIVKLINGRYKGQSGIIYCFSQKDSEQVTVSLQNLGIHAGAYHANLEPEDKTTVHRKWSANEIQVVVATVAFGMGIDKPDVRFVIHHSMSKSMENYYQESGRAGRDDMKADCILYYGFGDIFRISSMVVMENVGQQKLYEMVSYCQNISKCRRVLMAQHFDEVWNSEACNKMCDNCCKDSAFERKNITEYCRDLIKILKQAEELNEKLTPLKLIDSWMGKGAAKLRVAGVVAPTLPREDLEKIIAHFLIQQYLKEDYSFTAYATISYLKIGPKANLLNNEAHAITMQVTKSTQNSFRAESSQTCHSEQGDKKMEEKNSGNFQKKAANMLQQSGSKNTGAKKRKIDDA
Sequence of Ubiquitin carboxyl-terminal hydrolase 2 (Homo sapiens) (O75604 whole entry, looked up): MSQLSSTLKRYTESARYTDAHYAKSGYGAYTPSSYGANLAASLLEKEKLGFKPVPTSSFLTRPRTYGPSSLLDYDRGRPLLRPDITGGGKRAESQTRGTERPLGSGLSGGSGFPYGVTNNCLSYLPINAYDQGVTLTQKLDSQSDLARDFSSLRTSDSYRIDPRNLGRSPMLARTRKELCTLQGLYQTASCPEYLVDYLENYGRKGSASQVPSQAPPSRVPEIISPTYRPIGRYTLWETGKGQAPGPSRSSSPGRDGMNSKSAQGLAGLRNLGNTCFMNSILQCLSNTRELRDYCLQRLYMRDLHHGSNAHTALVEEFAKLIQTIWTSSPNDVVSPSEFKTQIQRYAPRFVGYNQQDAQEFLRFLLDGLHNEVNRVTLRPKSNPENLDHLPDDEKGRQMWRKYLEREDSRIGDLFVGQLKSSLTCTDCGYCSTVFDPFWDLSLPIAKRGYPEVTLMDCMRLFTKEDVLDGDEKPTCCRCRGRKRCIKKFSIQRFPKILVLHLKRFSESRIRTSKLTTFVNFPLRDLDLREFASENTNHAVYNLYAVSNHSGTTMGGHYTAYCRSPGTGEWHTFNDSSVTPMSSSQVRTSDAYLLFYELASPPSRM
Sequence of Tumor susceptibility gene 101 protein (Homo sapiens) (Q99816 whole entry, looked up, the tested form may be a part): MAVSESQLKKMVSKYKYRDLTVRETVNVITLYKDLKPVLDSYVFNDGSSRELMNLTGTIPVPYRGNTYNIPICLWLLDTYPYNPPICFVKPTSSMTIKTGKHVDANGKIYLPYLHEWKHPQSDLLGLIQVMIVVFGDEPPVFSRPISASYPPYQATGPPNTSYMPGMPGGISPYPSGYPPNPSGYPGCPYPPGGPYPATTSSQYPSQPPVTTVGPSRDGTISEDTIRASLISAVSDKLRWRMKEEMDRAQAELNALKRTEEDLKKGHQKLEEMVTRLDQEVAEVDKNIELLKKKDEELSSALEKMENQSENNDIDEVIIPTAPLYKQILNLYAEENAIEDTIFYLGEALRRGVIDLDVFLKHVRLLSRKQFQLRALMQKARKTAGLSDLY
Sequence of M-phase phosphoprotein 8 (Homo sapiens) (Q99549 whole entry, looked up): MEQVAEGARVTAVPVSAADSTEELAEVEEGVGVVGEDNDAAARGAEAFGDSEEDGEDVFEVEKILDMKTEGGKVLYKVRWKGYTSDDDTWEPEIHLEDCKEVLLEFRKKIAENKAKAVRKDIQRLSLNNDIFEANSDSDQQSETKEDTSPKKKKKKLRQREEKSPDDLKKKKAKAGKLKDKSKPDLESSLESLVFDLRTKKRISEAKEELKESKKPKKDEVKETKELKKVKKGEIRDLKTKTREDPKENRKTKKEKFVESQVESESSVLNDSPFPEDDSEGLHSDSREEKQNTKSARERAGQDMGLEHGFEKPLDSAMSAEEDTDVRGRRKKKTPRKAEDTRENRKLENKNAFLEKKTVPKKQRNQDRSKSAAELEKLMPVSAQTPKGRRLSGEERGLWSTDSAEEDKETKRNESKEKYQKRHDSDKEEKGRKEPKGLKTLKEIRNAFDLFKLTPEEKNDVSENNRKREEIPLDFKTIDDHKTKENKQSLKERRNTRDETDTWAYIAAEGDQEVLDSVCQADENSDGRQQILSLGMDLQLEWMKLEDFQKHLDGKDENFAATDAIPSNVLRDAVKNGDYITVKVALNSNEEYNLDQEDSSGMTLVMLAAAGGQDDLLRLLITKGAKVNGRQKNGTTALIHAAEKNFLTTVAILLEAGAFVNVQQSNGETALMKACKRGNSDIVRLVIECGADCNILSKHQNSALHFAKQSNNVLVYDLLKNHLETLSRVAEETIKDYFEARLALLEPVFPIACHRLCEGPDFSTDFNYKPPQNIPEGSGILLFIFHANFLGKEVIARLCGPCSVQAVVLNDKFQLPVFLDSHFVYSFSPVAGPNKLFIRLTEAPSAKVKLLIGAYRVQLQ
Sequence of Transient receptor potential cation channel subfamily V member 1 (Homo sapiens) (Q8NER1 whole entry, looked up): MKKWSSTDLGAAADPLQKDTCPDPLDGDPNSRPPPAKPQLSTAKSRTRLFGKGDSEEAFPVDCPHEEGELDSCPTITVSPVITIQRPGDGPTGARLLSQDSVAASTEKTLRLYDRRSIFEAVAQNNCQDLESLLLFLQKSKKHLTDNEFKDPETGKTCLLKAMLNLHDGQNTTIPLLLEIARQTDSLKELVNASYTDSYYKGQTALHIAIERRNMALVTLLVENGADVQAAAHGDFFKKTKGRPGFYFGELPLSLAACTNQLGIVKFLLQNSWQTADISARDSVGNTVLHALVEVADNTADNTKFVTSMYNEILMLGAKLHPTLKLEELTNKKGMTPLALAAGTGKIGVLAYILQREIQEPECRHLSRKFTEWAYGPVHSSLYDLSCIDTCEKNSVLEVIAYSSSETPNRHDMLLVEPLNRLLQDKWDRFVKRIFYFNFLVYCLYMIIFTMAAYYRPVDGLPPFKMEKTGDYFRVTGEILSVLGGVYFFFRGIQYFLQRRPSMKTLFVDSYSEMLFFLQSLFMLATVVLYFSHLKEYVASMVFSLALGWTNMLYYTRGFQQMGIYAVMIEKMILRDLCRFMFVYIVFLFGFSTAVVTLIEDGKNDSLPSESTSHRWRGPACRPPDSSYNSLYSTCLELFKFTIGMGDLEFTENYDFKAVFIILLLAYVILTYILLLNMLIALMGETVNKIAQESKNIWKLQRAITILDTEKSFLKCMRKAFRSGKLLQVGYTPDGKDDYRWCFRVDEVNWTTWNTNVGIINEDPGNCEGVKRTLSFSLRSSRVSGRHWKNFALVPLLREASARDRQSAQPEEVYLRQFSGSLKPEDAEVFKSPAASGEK
Sequence of Ferritin light chain (Equus caballus) (P02791 2-175 limits assumed): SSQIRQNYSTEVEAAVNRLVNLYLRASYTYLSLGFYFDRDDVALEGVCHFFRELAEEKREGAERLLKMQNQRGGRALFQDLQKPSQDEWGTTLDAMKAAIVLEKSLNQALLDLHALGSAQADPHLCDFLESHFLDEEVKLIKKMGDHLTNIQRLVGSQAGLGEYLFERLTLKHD

## S=C(Nc1ccccc1)Nc1nccs1
[1]
  Potency: inactive
[2]
  Potency: inactive
[3]
  Potency: 3.55 µM (active)
[4]
  Potency: 7.94 µM (active)
[5]
  Potency: 12.6 µM (active)
[6]
  Potency: 11.2 µM (active)
[7]
  Potency: 8.91 µM (active)
[8]
  outcome: inactive
[9]
  Potency: inactive
[10]
  Potency: inactive
[11]
  Potency: inactive
[12]
  Potency: inactive
[13]
  outcome: inactive
[14]
  outcome: inactive
[15]
  Potency: 9.28 µM (active)
[16]
  outcome: inactive
[17]
  Potency: 5.97 µM (active)
[18]
  Potency: inactive
[19]
  outcome: inactive
[20]
  outcome: inactive
